According to publication PMC7862700, “An all-to-all approach to the identification of sequence-specific readers for epigenetic DNA modifications on cytosine”:

What follows are sequences tested against T1, ELF5 (Homo sapiens, UniProt Q9UKW6-2 1-255) (assay: DAPPL (digital affinity profiling via proximity ligation, sequencing); 10 mM Tris-HCl pH 7.5, 50 mM NaCl, 1 mM DTT, 4% glycerol, room temperature, 30 min; GST-TFs on glutathione beads, 16-mer random dsDNA library, 0.1% formaldehyde crosslink after washing; high values mean tight binding). Details: protein: recombinant; tags: N-terminal GST; dsDNA, one strand shown.
T1 sequence: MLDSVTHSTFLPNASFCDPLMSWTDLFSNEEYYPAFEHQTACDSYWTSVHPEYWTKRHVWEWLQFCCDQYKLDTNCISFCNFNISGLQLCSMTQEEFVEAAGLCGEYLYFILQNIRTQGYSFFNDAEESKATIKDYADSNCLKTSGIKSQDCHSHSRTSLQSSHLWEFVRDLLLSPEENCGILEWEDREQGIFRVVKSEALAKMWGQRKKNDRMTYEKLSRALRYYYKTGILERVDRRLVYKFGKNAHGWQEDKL
How it was run: (§1)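 Human transcription factors were made in yeast as GST fusions, captured on glutathione beads and barcoded with DNA. With a tag-only sample included, the pool was incubated with 200 nmole of a random double-stranded 16-mer DNA library in Tris/NaCl/DTT/glycerol buffer at room temperature for 30 min, then crosslinked with 0.1% formaldehyde after washing, ligated by proximity, amplified and sequenced. For binding signal, each hexamer's read frequency for a factor is divided by its frequency for the tag-only sample.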

Sequence	binding signal
CATACG	1.06 fold enrichment (6-mer frequency, TF over GST control)
AAGGGT	1.04 fold enrichment (6-mer frequency, TF over GST control)
TTGCCG	1.07 fold enrichment (6-mer frequency, TF over GST control)
ACATGG	1.1 fold enrichment (6-mer frequency, TF over GST control)
GTTGAT	1.05 fold enrichment (6-mer frequency, TF over GST control)
ATGCCG	1.13 fold enrichment (6-mer frequency, TF over GST control)
CCGCTG	1.03 fold enrichment (6-mer frequency, TF over GST control)
ACCACC	1.07 fold enrichment (6-mer frequency, TF over GST control)
TGCCAA	1.1 fold enrichment (6-mer frequency, TF over GST control)
GTCCCA	1.12 fold enrichment (6-mer frequency, TF over GST control)
CCATGC	1.03 fold enrichment (6-mer frequency, TF over GST control)
GCTGCC	1.09 fold enrichment (6-mer frequency, TF over GST control)
TCAACA	1 fold enrichment (6-mer frequency, TF over GST control)
ACCACA	1.09 fold enrichment (6-mer frequency, TF over GST control)
GGTTTT	1.12 fold enrichment (6-mer frequency, TF over GST control)
CCACCT	1.09 fold enrichment (6-mer frequency, TF over GST control)
TTGGTC	1.04 fold enrichment (6-mer frequency, TF over GST control)
GGGTTC	1.1 fold enrichment (6-mer frequency, TF over GST control)
ACGTTG	1.02 fold enrichment (6-mer frequency, TF over GST control)
AGCAAC	1.07 fold enrichment (6-mer frequency, TF over GST control)
AAAGCG	1.07 fold enrichment (6-mer frequency, TF over GST control)
ATGGTG	1.02 fold enrichment (6-mer frequency, TF over GST control)
TGCTGC	1.16 fold enrichment (6-mer frequency, TF over GST control)
CATCGC	1.03 fold enrichment (6-mer frequency, TF over GST control)

These sequences were tested against T2, ETV3 (Homo sapiens, UniProt P41162-2 1-143) in the same assay as above. Details: protein: recombinant; tags: N-terminal GST; dsDNA, one strand shown.
T2 sequence: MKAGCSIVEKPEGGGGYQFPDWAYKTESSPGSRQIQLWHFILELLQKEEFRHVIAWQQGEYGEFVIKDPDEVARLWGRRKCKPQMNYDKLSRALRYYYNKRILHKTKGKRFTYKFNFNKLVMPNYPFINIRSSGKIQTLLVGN
How it was run: as §1

Sequence	binding signal
GTCTAC	1.06 fold enrichment (6-mer frequency, TF over GST control)
GCCCCA	1.06 fold enrichment (6-mer frequency, TF over GST control)
CGCCCG	1.3 fold enrichment (6-mer frequency, TF over GST control)
AAGGCA	1.07 fold enrichment (6-mer frequency, TF over GST control)
TGGTGC	1.17 fold enrichment (6-mer frequency, TF over GST control)
AAGGGT	1.05 fold enrichment (6-mer frequency, TF over GST control)
TTGCCG	1.1 fold enrichment (6-mer frequency, TF over GST control)
ACATGG	1.13 fold enrichment (6-mer frequency, TF over GST control)
GTTGAT	1.08 fold enrichment (6-mer frequency, TF over GST control)
ATGCCG	1.24 fold enrichment (6-mer frequency, TF over GST control)
CCGCTG	1.08 fold enrichment (6-mer frequency, TF over GST control)
ACCACC	1.08 fold enrichment (6-mer frequency, TF over GST control)
TGCCAA	1.13 fold enrichment (6-mer frequency, TF over GST control)
GCGCGC	1.02 fold enrichment (6-mer frequency, TF over GST control)
GTCCCA	1.07 fold enrichment (6-mer frequency, TF over GST control)
CCGATG	1.12 fold enrichment (6-mer frequency, TF over GST control)
CCATGC	1.12 fold enrichment (6-mer frequency, TF over GST control)
GCTGCC	1.12 fold enrichment (6-mer frequency, TF over GST control)

Sequence	binding signal
TCAACA	1.08 fold enrichment (6-mer frequency, TF over GST control)
GTCTTG	1 fold enrichment (6-mer frequency, TF over GST control)
ACCACA	1.02 fold enrichment (6-mer frequency, TF over GST control)
TGGACC	1.04 fold enrichment (6-mer frequency, TF over GST control)
GCCCAC	1.09 fold enrichment (6-mer frequency, TF over GST control)
CGGCCT	1.18 fold enrichment (6-mer frequency, TF over GST control)
GGTTTT	1.14 fold enrichment (6-mer frequency, TF over GST control)
CCACCT	1.08 fold enrichment (6-mer frequency, TF over GST control)
TTGGTC	1.05 fold enrichment (6-mer frequency, TF over GST control)
GGGTTC	1.1 fold enrichment (6-mer frequency, TF over GST control)
ACGTTG	1.11 fold enrichment (6-mer frequency, TF over GST control)
CCACAC	1 fold enrichment (6-mer frequency, TF over GST control)
TGGTCA	1.01 fold enrichment (6-mer frequency, TF over GST control)
AGCAAC	1.04 fold enrichment (6-mer frequency, TF over GST control)
AAAGCG	1.14 fold enrichment (6-mer frequency, TF over GST control)
ATGGTG	1.04 fold enrichment (6-mer frequency, TF over GST control)
TGCTGC	1.23 fold enrichment (6-mer frequency, TF over GST control)
CATCGC	1.1 fold enrichment (6-mer frequency, TF over GST control)

Each sequence was assayed against ETV6 (Homo sapiens, UniProt P41212 1-452) in the same assay as above. Details: protein: recombinant; tags: N-terminal GST; dsDNA, one strand shown.
Chain of ETV6 (P41212 whole entry): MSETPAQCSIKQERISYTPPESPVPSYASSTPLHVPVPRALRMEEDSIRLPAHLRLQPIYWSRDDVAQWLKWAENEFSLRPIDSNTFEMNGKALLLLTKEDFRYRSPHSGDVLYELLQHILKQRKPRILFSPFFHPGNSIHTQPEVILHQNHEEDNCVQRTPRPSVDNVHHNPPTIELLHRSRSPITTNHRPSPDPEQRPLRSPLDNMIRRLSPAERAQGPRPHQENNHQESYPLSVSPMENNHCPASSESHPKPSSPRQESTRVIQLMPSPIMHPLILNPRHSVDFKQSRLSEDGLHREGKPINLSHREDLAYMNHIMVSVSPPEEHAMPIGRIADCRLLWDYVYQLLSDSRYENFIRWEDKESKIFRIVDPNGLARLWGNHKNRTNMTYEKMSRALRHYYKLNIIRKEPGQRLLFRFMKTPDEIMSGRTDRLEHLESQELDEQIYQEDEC
How it was run: as §1

Sequence	binding signal
GTCTAC	1 fold enrichment (6-mer frequency, TF over GST control)
GCCCCA	1.03 fold enrichment (6-mer frequency, TF over GST control)
CGCCCG	1.02 fold enrichment (6-mer frequency, TF over GST control)
AAGGCA	1.03 fold enrichment (6-mer frequency, TF over GST control)
CATACG	1.01 fold enrichment (6-mer frequency, TF over GST control)
TTGCCG	1.08 fold enrichment (6-mer frequency, TF over GST control)
ACATGG	1.14 fold enrichment (6-mer frequency, TF over GST control)
ATGCCG	1.15 fold enrichment (6-mer frequency, TF over GST control)
CCGCTG	1.11 fold enrichment (6-mer frequency, TF over GST control)
ACCACC	1.09 fold enrichment (6-mer frequency, TF over GST control)
TGCCAA	1.08 fold enrichment (6-mer frequency, TF over GST control)
GCGCGC	1.03 fold enrichment (6-mer frequency, TF over GST control)
GTCCCA	1.03 fold enrichment (6-mer frequency, TF over GST control)
CCATGC	1.12 fold enrichment (6-mer frequency, TF over GST control)
GCTGCC	1.13 fold enrichment (6-mer frequency, TF over GST control)
ACCACA	1.08 fold enrichment (6-mer frequency, TF over GST control)
TGGACC	1.08 fold enrichment (6-mer frequency, TF over GST control)
GCCCAC	1.05 fold enrichment (6-mer frequency, TF over GST control)
GGTTTT	1.05 fold enrichment (6-mer frequency, TF over GST control)
CCACCT	1.06 fold enrichment (6-mer frequency, TF over GST control)
TTGGTC	1.06 fold enrichment (6-mer frequency, TF over GST control)
ACGTTG	1.11 fold enrichment (6-mer frequency, TF over GST control)
CCACAC	1.02 fold enrichment (6-mer frequency, TF over GST control)
TGGTCA	1.04 fold enrichment (6-mer frequency, TF over GST control)
AGCAAC	1.06 fold enrichment (6-mer frequency, TF over GST control)
AAAGCG	1.1 fold enrichment (6-mer frequency, TF over GST control)
ATGGTG	1.11 fold enrichment (6-mer frequency, TF over GST control)
TGCTGC	1.1 fold enrichment (6-mer frequency, TF over GST control)
CATCGC	1.02 fold enrichment (6-mer frequency, TF over GST control)
